Measured values: the supplement of paper PMC3334620
The full ranking holds about 33,000 sequences; the median of “E-score (-0.5 to 0.5)” is about -0.0059, and the highest 2% start at about 0.26. For the sample, the highest values were picked, then their nearest neighbours and some sequences at random.

molecular target: T1, Cin5 (UniProt P40917); experiment: PBM E-score (8-mer binding enrichment) (E-score (-0.5 to 0.5)); higher = stronger / more preferred TF binding; conditions: protein concentration: 100 nM; construct: GST-full length
T1 sequence: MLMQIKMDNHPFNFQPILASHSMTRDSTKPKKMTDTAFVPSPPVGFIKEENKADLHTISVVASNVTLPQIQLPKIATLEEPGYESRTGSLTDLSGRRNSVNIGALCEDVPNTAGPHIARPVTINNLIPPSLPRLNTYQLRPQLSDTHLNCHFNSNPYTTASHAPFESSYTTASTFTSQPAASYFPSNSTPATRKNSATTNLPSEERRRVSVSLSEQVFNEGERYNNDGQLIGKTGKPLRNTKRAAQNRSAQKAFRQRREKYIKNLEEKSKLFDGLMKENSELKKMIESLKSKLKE
Procedure: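 Universal 'all 10-mer' protein binding microarrays (Agilent AMADID 015681) probed with GST-tagged S. cerevisiae TFs (full-length or DBD) made by in vitro transcription/translation (PURExpress), about 100-200 nM. Bound TF was detected with fluorescent anti-GST. Each ungapped 8-mer (which stands for itself and its reverse complement) is scored by the PBM enrichment score (E-score), a modified Wilcoxon-Mann-Whitney statistic from -0.5 to +0.5, computed with the Universal PBM Analysis Suite. Scale: above 0.35 generally sequence-specific binding.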

Sequence	PBM E-score
GATGTCAA	0.0458
ATTGGGGA	0.00734
AAAATGGG	-0.0874
AGGGCCCC	-0.322
AGGAATGA	0.0586
AATAATAA	0.305
GTCACACA	0.0464
TTAAGCAA	0.0545
CGAGCATC	0.0462
CGGGAACG	-0.00694
AGGCTTGA	-0.0503
CCACATAA	0.184
ATTACCTC	0.142
CCGCATGA	-0.136
ACATGATA	0.187
AAACATGG	0.0681
AGCTGCCG	-0.0554
ACGAAGAT	0.116
AAATAACA	0.171
TCAGATAA	0.184
AAATCCAG	0.13
ACAATACG	0.05
AATGCATT	0.259
GACGGTCC	-0.201
AATGCGGC	-0.00913
CGGCTAAG	-0.025

Sequence	PBM E-score
ATATTAAT	0.362
ACGATTAT	0.274
ACATGTAG	0.278
TAGATCAA	0.0289
AATATTTA	0.217
CGGGATTA	0.294
GTTACATA	0.266
CCCCTCAG	-0.211
CGGGGAAG	-0.0981
GGCAACTA	0.0726
GCATTACA	0.167
CGATCGCC	0.0437
ATTTCTCC	0.0831
AATTAATA	0.341
CAATGTGA	0.117
CGTCTGAA	-0.133
TATGGGGA	0.27
GGAAGTCA	0.0165
CATTACGA	0.127
CCTCACAG	0.0094
ATTGTTAA	0.0779
TAATCAAA	0.329
AACGATAC	0.0238
ATACATAG	0.159
CTGCCCAG	-0.249
CCATTACA	0.223

Sequence	PBM E-score
GCGTCAGC	-0.102
ATTGATTA	0.317
ACAGTAGG	-0.00703
CTCTTGGC	-0.112
GTGTAGGA	-0.0437
CATGCTGA	0.181
GGCGGAAA	0.088
GCCGCTAC	-0.0553
TCGTCGAA	-0.161
TAACATGA	0.071
GGTAAGGA	-0.153
CGATGGCA	-0.0471
AGTGCCGC	-0.124
AGGATCCA	-0.0524
ATAAGCTA	0.2
ACATAACT	0.197
GTCTGAAC	-0.16
ACCAAGCC	-0.172
CTCCCTTC	-0.312
CAGCGGAA	0.0943
CTAGCCGC	0.0223
AGAGTTAA	0.0368
CAATACAC	0.00745
ATATAACC	0.188
TAATGGAA	0.281
ATACTTCA	0.129

Sequence	PBM E-score
ATGCTTTA	-0.0364
GTAAATTA	0.192
ATGCTTGG	-0.0358
CGCATCGA	0.182
CGTAACCA	0.192
CTCGTAAC	0.129
GACCGCGA	-0.129
CTTGTTTC	0.0494
AATATGAG	0.0321
GGCTCTAA	0.0226
CCCACTAC	0.0221
ATCTAATG	-0.00795
CCTCGGGA	-0.13
CAAACTCG	0.0562
AACGCACT	-0.037
ACGCACTA	0.0242
GTTATGCA	0.0592
ATTCTTGG	0.153
AATAGTAC	0.05
ACCTATAT	0.269
GCCACGCC	-0.127
AATATCGA	0.326
CTCATTAA	0.175
ATCTGGGC	-0.0822
AATACAAC	0.236
GGTGAACC	-0.108

Sequence	PBM E-score
TGAACAAA	0.217
GAATCCAA	0.0873
GACTCCAA	-0.226
CATAATCC	0.265
AAGATATC	0.207
AAAGATAT	0.3
TATCTCAA	0.261
AATCAAAC	0.326
ATATTCCA	0.274
GCTAATAC	0.153
CCGGTTGC	0.00629
CGAGTTCA	-0.0225
CATGGGGA	-0.0804
CCACCGTA	-0.049
CCGCACAG	-0.0131
CGTAGACG	-0.217
TACTTCGA	0.183
CTAAGTAA	0.0623
GACTAGAC	-0.179
GTTATCAA	0.0472
CGGTAAGC	0.114
CGTAATTC	0.228
ACGTAACC	0.262
ACTATAAA	0.146
ATCCCTAA	-0.19
ATATAAAC	0.255

Sequence	PBM E-score
GATTTCGC	0.262
AAACTAAA	0.199
ATACCTAC	0.046
AAAACTAA	0.275
AAATGATA	0.279
TAACCGGA	0.106
AATTCTCA	0.0439
CAGCTTAC	0.312
GTGCCAAC	-0.0934
TAATACAA	0.232
AAATAATA	0.313
AGATATGC	0.0698
GATATTCA	0.0685
AATCTAAT	0.0853
ATGAATGG	0.301
AACCCAGA	-0.0895
AGTCTGGA	0.041
CATTAACG	0.0883
GTGCCAGA	-0.293
CGACGAAG	-0.0192
CATGTAAA	-0.054
CGCATCTA	0.271
AATTACCA	0.187
GCACTGAA	-0.0379
GCGATTAC	0.264
CCAAAGCG	-0.0566

Sequence	PBM E-score
CAATATGA	0.118
GAGGTCCA	-0.14
CAATAATC	0.233
GCTATCCC	-0.129
ATCCTCCC	-0.103
ATGATAGA	-0.0131
AACAGCCG	-0.0368
TATATGAA	0.129
ATTAGTTG	0.241
GGCTTTTA	-0.223
CCTAATAC	0.113
AATTCACG	-0.0153
ATAATAAG	0.225
GCAAGGAA	-0.0209
AGTGCCCA	0.0274
TAATTACA	0.259
ACACGTTG	-0.238
ATAGTAAT	0.358
AAGCCTGG	-0.072
TCATTACA	0.164
